Assay results from PubChem BioAssay (Tox21).
Inconclusive results are not listed. The source made the active and inactive calls. Unless noted, calls follow the shape of the full dose curve.

Assays:
[1] = Nuclear factor erythroid 2-related factor 2/antioxidant responsive element (Nrf2/ARE) small molecule agonists: qHTS cell viability counter screen in human keratinocytes (AID 1919968; active = well fitted curve in the direction sought with a large enough effect in the repeat runs; an effect the other way counts as inactive or inconclusive; also: nearly all actives have a fitted effect of over 55% in size; also: potency is read from the fitted curve at half-maximal effect)
Procedure, shortened: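 Viability counter-screen: KeratinoSens reporter cells, DMSO-delivered compounds, 23 h at 37 C, CellTiter-Fluor fluorescence.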

[2] = Nuclear factor erythroid 2-related factor 2/antioxidant responsive element (Nrf2/ARE) small molecule agonists: luciferase reporter gene qHTS assay in human keratinocytes (AID 1919969); also: nearly all actives have a fitted effect of over 35% in size; also: potency is read from the fitted curve at half-maximal effect
[3] = target: Gonadotropin-releasing hormone receptor (Homo sapiens) (UniProt P30968); assay: Human gonadotropin-releasing hormone receptor (GnRHR) small molecule agonists, calcium flux assay in GnRHR-HEK293 cells (AID 1920063); also: nearly all actives have a fitted effect of over 35% in size
Gonadotropin-releasing hormone receptor (Homo sapiens), sequence (P30968 whole entry, looked up): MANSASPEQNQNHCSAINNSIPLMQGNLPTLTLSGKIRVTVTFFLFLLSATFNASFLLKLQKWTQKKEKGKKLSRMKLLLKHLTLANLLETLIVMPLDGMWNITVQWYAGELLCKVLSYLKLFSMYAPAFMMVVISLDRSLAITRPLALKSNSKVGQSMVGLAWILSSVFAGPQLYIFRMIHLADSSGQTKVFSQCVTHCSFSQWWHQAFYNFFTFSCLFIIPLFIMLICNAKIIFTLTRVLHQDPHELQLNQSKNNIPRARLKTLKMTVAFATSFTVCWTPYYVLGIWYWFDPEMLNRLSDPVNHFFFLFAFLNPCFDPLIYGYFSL
Procedure, shortened: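 Tox21-format agonist screen using human GnRHR-expressing HEK293 cells and a fluorescent calcium dye; kinetic 3-min fluorescence reading after compound addition, 15-point concentration series run in triplicate.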

[4] = target: KiSS-1 receptor (Homo sapiens) (UniProt Q969F8); assay: Human kisspeptin (KISS1R) small molecule agonists, calcium flux assay in KISS1R-HEK293 cells (AID 1920064; active = well fitted curve in the direction sought with a large enough effect in the repeat runs; an effect the other way counts as inactive or inconclusive)
KiSS-1 receptor (Homo sapiens), sequence (Q969F8 whole entry, looked up): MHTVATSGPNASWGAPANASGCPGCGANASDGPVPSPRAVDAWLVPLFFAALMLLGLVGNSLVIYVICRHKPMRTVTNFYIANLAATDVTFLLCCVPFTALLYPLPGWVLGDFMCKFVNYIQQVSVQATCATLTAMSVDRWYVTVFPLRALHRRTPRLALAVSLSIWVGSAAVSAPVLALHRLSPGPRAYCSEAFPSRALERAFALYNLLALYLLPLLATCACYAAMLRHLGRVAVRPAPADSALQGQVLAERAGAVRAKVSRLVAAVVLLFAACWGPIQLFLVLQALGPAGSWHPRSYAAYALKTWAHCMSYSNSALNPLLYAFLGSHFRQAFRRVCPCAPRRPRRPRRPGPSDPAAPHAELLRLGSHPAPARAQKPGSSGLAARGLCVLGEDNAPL
Procedure, shortened: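 Intracellular calcium mobilization in KISS1R-HEK293 cells was recorded by fluorescence (Ex/Em 480/540) for 3 min following compound addition to cells pre-loaded 1 h with calcium dye.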

[5] = G protein-coupled receptor (GPCR) small molecule agonists, calcium flux assay: HEK293 wild type cell line counter screen (AID 1920065)
Procedure, shortened: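 In this agonist-mode screen, ATP is the positive control and DMSO the vehicle. Cells grow 18 h before a 1 h dye incubation at 37 C; signal is taken at Ex/Em 480/540 over 3 min.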

[6] = p53 small molecule agonists, cell-based qHTS assay with human liver microsomes: qHTS cell viability counter screen (AID 1963579); also: nearly all actives have a fitted effect of over 45% in size; also: potency is read from the fitted curve at half-maximal effect
Procedure, shortened: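 Cytotoxicity counter screen: p53RE-bla, 4,000 cells/well; 5 h settle, 37 C/5% CO2; cpd + HLM 0.5 mg/mL + NADPH 0.5 mg/mL (final); 16 h, 37 C; CellTiter-Glo, 30 min RT, luminescence.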

[7] = p53 small molecule agonists, cell-based qHTS assay with rat liver microsomes: qHTS cell viability counter screen (AID 1963580); also: nearly all actives have a fitted effect of over 45% in size; also: potency is read from the fitted curve at half-maximal effect
Procedure, shortened: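 HCT-116 p53RE-bla, 4,000 cells/well, 5 h pre-incubation; cpd + rat liver microsomes 0.5 mg/mL + NADPH 0.5 mg/mL (final); 16 h, 37 C; CellTiter-Glo, 30 min RT; luminescence.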

[8] = target: 5-hydroxytryptamine receptor 2A (Homo sapiens) (UniProt P28223); assay: 5-hydroxytryptamine receptor 2A (HTR2A) small molecule antagonists, cell-based qHTS assay (AID 1963586); also: nearly all actives have a fitted effect of over 45% in size
5-hydroxytryptamine receptor 2A (Homo sapiens), sequence (P28223 whole entry, looked up): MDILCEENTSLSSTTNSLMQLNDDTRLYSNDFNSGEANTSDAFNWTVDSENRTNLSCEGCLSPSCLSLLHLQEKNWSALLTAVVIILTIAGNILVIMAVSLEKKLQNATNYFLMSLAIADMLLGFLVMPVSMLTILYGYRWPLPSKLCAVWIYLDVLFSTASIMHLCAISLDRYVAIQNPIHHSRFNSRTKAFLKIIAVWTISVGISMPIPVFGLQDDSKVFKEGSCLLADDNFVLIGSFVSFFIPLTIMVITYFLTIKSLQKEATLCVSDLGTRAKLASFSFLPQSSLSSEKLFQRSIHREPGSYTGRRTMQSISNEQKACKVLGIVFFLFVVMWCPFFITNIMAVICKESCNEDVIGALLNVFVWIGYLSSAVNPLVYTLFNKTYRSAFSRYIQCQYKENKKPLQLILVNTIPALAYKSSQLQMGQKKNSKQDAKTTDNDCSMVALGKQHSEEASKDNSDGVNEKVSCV
Procedure, shortened: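 Antagonist-mode intracellular calcium assay: DOI (4 nM) added after 5 min compound pre-incubation at room temperature to dye-loaded HTR2A-CHO cells. Fluorescence followed for 3 min, sampled every second.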

[9] = target: 5-hydroxytryptamine receptor 2A (Homo sapiens) (UniProt P28223); assay: 5-hydroxytryptamine receptor 2A (HTR2A) small molecule agonists, cell-based qHTS assay (AID 1963587); also: nearly all actives have a fitted effect of over 30% in size
Procedure, shortened: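 Kinetic calcium-flux fluorescence (2 min, 1 sec intervals) after compound addition in agonist mode. HTR2A-CHO cells were cultured 18 h, then dye-loaded 1 h at 37 C.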

[10] = target: Muscarinic acetylcholine receptor M1 (Homo sapiens) (UniProt P11229); assay: Cholinergic receptor muscarinic 1 (CHRM1) small molecule antagonists, cell-based qHTS assay (AID 1963588); also: nearly all actives have a fitted effect of over 40% in size
Muscarinic acetylcholine receptor M1 (Homo sapiens), sequence (P11229 whole entry, looked up): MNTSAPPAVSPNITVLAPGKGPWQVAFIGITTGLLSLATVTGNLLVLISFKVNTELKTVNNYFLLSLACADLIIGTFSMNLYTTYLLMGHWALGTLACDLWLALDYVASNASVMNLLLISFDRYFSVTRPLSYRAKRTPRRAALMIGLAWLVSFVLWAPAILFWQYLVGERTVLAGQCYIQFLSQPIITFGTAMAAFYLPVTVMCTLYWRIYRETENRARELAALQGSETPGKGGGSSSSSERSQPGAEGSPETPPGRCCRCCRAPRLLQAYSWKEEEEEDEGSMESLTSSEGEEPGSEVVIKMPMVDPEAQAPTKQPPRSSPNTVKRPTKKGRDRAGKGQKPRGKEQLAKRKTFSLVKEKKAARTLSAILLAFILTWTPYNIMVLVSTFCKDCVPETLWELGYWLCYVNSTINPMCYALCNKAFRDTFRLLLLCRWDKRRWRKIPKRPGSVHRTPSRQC
Procedure, shortened: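 CHRM1-CHO calcium-flux assay, antagonist mode. Cells were seeded 18 h, dye-loaded 1 h at 37 C and given compound for 5 min at RT, then acetylcholine was added at 50nM. FDSS fluorescence was read 3 min; 15 concentrations, three runs.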

[11] = target: Muscarinic acetylcholine receptor M1 (Homo sapiens) (UniProt P11229); assay: Cholinergic receptor muscarinic 1 (CHRM1) small molecule agonists, cell-based qHTS assay (AID 1963589); also: nearly all actives have a fitted effect of over 35% in size
Procedure, shortened: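 Stable CHRM1-CHO cells (human receptor) were incubated 18 h, dye-loaded for 1 h at 37 C and exposed to test compounds for agonist activity, with calcium-dependent fluorescence followed kinetically.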

[12] = cAMP Responsive Elements (CRE) small molecule antagonists, cell-based qHTS assay (AID 1963591; active = well fitted inhibition curve with a large enough effect in the signal ratio in the repeat runs, not every such curve was filed as active; the % refers to the signal ratio)
Procedure, shortened: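 qHTS in CRE-bla HEK 293T cells: compound in DMSO, then 0.25 uM NKH477 (final), 3 h at 37 °C/5% CO2; beta-lactamase FRET read-out after 2 h substrate incubation.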

[13] = target: Beta-2 adrenergic receptor (Homo sapiens) (UniProt P07550); assay: Adrenergic beta2 receptor (ADRB2) small molecule antagonists, cell-based qHTS assay (AID 1963592); also: series mostly up to about 92 µM; nearly all actives have a fitted effect of over 50% in size
Beta-2 adrenergic receptor (Homo sapiens), sequence (P07550 whole entry, looked up): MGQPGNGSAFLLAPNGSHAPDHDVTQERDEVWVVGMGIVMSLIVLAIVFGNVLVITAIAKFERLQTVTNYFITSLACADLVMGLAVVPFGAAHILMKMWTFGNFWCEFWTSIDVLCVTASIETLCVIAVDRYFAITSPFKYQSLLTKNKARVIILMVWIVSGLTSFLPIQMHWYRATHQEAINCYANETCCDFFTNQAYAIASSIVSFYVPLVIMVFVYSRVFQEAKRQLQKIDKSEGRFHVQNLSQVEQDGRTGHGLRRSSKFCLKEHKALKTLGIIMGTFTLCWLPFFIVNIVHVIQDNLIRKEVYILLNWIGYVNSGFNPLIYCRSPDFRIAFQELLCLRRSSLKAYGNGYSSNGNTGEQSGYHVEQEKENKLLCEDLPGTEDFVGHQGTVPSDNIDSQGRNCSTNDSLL
Procedure, shortened: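 Cells (CHO, stable ADRB2 overexpression) incubated 18-20hr at 37C; compounds added from DMSO; agonist mix (1nM isoproterenol, 100uM IBMX, 25uM Ro-20-1724) added; 0.5hr RT; d2-cAMP and anti-cAMP-cryptate added; 1hr RT; 665/615 nm read.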

[14] = target: Beta-2 adrenergic receptor (Homo sapiens) (UniProt P07550); assay: Adrenergic beta2 receptor (ADRB2) small molecule agonists, cell-based qHTS assay (AID 1963593);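 also: CHO cells stably overexpressing human ADRB2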
Procedure, shortened: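 CHO cells stably over-expressing ADRB2 were plated overnight at 37C, then dosed with compounds plus a stimulation mix containing 100uM IBMX and 25uM Ro-20-1724 for 0.5hr at room temperature. cAMP was measured by HTRF competition, 1hr.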

[15] = target: D(2) dopamine receptor (Homo sapiens) (UniProt P14416); assay: Dopamine D2 receptor (DRD2) small molecule agonists, cell-based qHTS assay (AID 1963594); also: nearly all actives have a fitted effect of over 35% in size
D(2) dopamine receptor (Homo sapiens), sequence (P14416 whole entry, looked up): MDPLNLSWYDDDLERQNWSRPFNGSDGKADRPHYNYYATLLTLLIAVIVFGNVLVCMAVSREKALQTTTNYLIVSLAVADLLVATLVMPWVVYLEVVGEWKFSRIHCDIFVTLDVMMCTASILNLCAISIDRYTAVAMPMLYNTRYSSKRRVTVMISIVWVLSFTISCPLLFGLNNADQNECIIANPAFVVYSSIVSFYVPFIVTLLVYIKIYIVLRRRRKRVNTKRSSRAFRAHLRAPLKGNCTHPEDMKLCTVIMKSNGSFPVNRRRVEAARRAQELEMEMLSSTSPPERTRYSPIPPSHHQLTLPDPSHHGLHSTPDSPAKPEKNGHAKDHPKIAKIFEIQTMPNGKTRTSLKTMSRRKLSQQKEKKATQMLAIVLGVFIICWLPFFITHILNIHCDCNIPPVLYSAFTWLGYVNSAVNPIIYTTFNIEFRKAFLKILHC
Procedure, shortened: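 cAMP accumulation in DRD2-HEK293 cells measured by HTRF after 1 h detection; compounds added 10 min before NKH477 (200nM […]) forskolin-analogue stimulation, 30 min at room temperature, with Ro20-1724 present at 0.1 mM final.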

[16] = target: D(2) dopamine receptor (Homo sapiens) (UniProt P14416); assay: Dopamine D2 receptor (DRD2) small molecule antagonists, cell-based qHTS assay (AID 1963595; active = well fitted inhibition curve with a large enough effect in the signal ratio in the repeat runs, with a control signal flat; the % refers to the signal ratio)
Procedure, shortened: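 Stable D2 receptor HEK293 line, 24 h after seeding. Compound preincubated 10 min, then quinpirole (12 nM) with forskolin analogue NKH477 (200 nM), 30 min, room temperature. Detection by time-resolved FRET of cAMP.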

[17] = cAMP Responsive Elements (CRE) small molecule agonists, cell-based qHTS assay (AID 1963590)
Procedure, shortened: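 FRET-based beta-lactamase readout (LiveBLAzer B/G, 2 h RT) quantified CRE activation in HEK 293T CRE-bla cells after 3 h treatment with DMSO-dissolved compounds.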

Measured: Potency

CC(C)c1ccc2cc(C(C)C)ccc2c1
active: [2] 48.6 µM
not listed: [17]
inactive: all other assays above

N#Cc1ccccc1C#N
not listed: [16]
inactive: all other assays above

CCC(=O)OCCOc1ccccc1
not listed: [14]
inactive: all other assays above

Cc1ccc(OC(=O)CC(C)C)cc1
not listed: [14]
inactive: all other assays above

CC(C)=CCCC(C)CC(=O)O (configuration not stated)
not listed: [12] | [14]
inactive: all other assays above

Nc1ccc(Oc2ccc(N)c(N)c2)cc1
active: [2] 6.11 µM
not listed: [10] | [11] | [15]
inactive: all other assays above

CCOc1ccc(NS(=O)(=O)c2ccc(N)cc2)nn1
not listed: [14]
inactive: all other assays above

NCCNC(=O)c1ccc(Cl)cn1
not listed: [9] | [12] | [13] | [15] | [17]
inactive: all other assays above

O=C(O)Cc1ccc(OCCNC[C@H](O)c2ccccc2)cc1
active: [2] 33.5 µM
not listed: [14]
inactive: all other assays above

N#CCCN(CCO)CCO
inactive: all assays above

COc1ccc2c(c1)c1c3n2CCN(C)C3=NCC1
not listed: [13] | [14]
inactive: all other assays above

SC1CCCC1
inactive: all assays above

CC(C)C(C)C
not listed: [17]
inactive: all other assays above

CC(C)COC(=O)C(C)C
not listed: [8]
inactive: all other assays above

N#Cc1nc(Cl)c(Cl)c(Cl)c1Cl
active: [1] 6.11 µM | [2] 2.43 µM | [6] 11.5 µM | [7] 36.3 µM
not listed: [8] | [12] | [14] | [16] | [17]
inactive: all other assays above

CC(=O)Oc1cccc2c1C(=O)c1c(OC(C)=O)cc(C(=O)O)cc1C2=O
not listed: [12] | [14] | [16] | [17]
inactive: all other assays above

COc1ccc(COC=O)cc1
not listed: [14] | [16] | [17]
inactive: all other assays above
